NALP3 yeast inh: NALP3 inflammasome inhibitors in reconstituted yeast, primary screen, luminescence, uHTS. AID 2825, 2010. Yeast reconstituted NLRP3/ASC/caspase-1, beta-gal luminescence, 24 h. inhibition, % at 10 µM. hit rate 0.39% among 330,000;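 active means inhibition of 50% or more; inactive means inhibition below 50%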;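 further: plate controls were induced DMSO wells for no effect and uninduced yeast grown without galactose for full effect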
NALP1 yeast inh: NALP1 inflammasome inhibitors in reconstituted yeast, colorimetric, S. cerevisiae, triplicate retest | S. cerevisiae NALP1/ASC/caspase-1 growth, X-gal OD620, 72 h | inhibition, % at 10 µM | hit rate 0.61% among 280,000 | AID 2071, 2009; in the data active means inhibition mostly above about 24%, no sharp cut-off; inactive means mostly below about 32%
dFosB activator: activators of delta FosB homodimer, primary screen, biochemical, fluorescence polarization, TAMRA-CDK5 oligo, single point. Protein FosB (Mus musculus), P13346. purified delta FosB; percent of positive-control signal above neutral wells. activation, % at 25 µM. hit rate 0.99% among 340,000;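 active means mean activation above about 17%, with every replicate also reaching it, limit read from the data, passing the limit was not always enough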
Target sequence (P13346 whole entry, looked up): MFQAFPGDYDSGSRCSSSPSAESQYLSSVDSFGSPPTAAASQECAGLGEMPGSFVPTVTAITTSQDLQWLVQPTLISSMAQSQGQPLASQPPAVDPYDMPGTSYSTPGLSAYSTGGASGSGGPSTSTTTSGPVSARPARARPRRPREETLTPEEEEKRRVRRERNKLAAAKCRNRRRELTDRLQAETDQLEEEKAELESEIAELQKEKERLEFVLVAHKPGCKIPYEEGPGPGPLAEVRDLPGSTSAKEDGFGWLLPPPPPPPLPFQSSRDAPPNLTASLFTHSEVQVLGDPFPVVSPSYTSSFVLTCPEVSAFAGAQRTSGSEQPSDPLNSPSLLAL
EBNA-1 inh: EBNA-1 DNA-binding inhibitors, primary screen, biochemical, fluorescence polarization. inhibition, % at 14.8 µM. hit rate 0.34% among 300,000; in the data active means inhibition above about 28%
PolyA inh: polyadenylation inhibitors in yeast reporter cells, primary screen, luminescence, S. cerevisiae. S. cerevisiae SKY197-pL101 polyadenylation reporter, beta-gal luminescence; efflux-impaired pdr1/pdr3 knockout yeast; score 100 = 6 SD above DMSO. activity score, % at 12 µM. hit rate 0.02% among 300,000;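 active means lowest replicate activity score at least 50, where 100 means six control SD above control mean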;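 further: yeast exposed to compound for 9 h at 30 °C; higher score means more reporter readthrough which indicates perturbed polyadenylation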
ZTA DNA inh: ZTA (EBV) inhibition in EBNA-1 counter-screen; ZTA-DNA binding, fluorescence polarization; inhibition, % at 11 µM; hit rate 0.15% among 320,000; in the data active means inhibition above about 33%
Target sequence (P03206 whole entry, looked up): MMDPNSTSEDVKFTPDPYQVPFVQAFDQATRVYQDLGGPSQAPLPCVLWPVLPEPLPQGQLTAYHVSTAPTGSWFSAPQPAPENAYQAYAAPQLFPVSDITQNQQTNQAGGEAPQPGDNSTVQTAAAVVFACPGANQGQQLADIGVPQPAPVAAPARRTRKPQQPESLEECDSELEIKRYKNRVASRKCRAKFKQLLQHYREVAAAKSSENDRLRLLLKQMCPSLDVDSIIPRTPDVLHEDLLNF
NALP3 confirm: NALP3 inhibitors retested in yeast, confirmation, luminescence, single concentration | shares compounds with NALP3 yeast inh | yeast expressing human NALP3 | inhibition, % at 10 µM | hit rate 81% among 1,300 | AID 435006, 2010; in the data active means inhibition above about 48%
Casp1 ASC ctr: CASP1-PYCARD signaling inhibition in yeast, confirmatory test, counterassay for NLRP3 inhibitor program, one-dose; shares compounds with NALP3 yeast inh; yeast expressing Caspase-1-ASC, luminescence counter screen; inhibition, % at 10 µM; hit rate 66% among 1,000; AID 488784, 2010
NALP3 yeast rt: NALP3 inhibitors in yeast, repeat test, confirmation, luminescence, single concentration, retest; hit rate 53% among 1,000; shares compounds with NALP3 yeast inh; inhibition, % at 10 µM; yeast expressing human NALP3, luminescence read-out
* hit, by the source's call; / = no result shown. The list is not random: actives were taken first. Their share in the collection is about 2.2%. Unless noted, no stated cut-off is given here; in the data, active means inhibition above about 50%; inactive means the rest.

SMILES	NALP3 yeast inh	NALP1 yeast inh	dFosB activator	EBNA-1 inh	PolyA inh	ZTA DNA inh	NALP3 confirm	Casp1 ASC ctr	NALP3 yeast rt
COc1ccc(C(=O)NC(=S)Nc2ccc(CN3CCOCC3)cc2)cc1OC	10	/	/	-11	-6	2	/	/	/
O=C(N/C(=C/c1ccc(Cl)cc1)c1nc2ccccc2[nH]1)c1ccco1	24	25	-12	-4	1	-2	/	/	/
O=C(Nc1ccccc1Cl)c1ccc2c(=O)n3c(nc2c1)CCC3	13	/	-10	/	/	-18	/	/	/
CN1CCN(C(=O)c2cc(COc3c(F)cccc3F)on2)CC1c1ccccc1 (configuration not stated)	84*	11	0	1	-114	13	88*	85*	84*
O=C(c1ccccc1)c1ccncc1	0	5	-1	-2	12	-5	/	/	/
Cc1c(C(=O)OCC(O)=C(C#N)c2nc3ccccc3[nH]2)oc2ccc(Br)cc12	/	/	-1	/	/	/	/	/	/
Cc1ccc(NCC(=O)c2ccccc2)cc1Cl	9	32	-1	5	-21	10	/	/	/
COc1ccc(-c2nc(CS(=O)(=O)CC(=O)Nc3cccc(C(C)=O)c3)c(C)o2)cc1	20	11	-12	-7	-2	0	/	/	/
Cc1cccc(CN2CCC(Oc3ccc(C(=O)N4CCCCC4)cc3)CC2)c1	29	22	-2	0	0	-2	/	/	/
CN(C)S(=O)(=O)c1cccc(NC(=O)CSc2cccc3cccnc23)c1	16	9	-11	14	-12	-2	/	/	/
c1ccc(-c2n[nH]c3ccccc23)cc1	65*	22*	0	1	-6	1	85*	70*	63*
CCN(CC)CCCn1c2c(c(SCC(=O)Nc3nc4ccccc4s3)nc1=O)CCC2	8	/	-19	7	-4	-1	/	/	/
COc1cc(Cl)c(S(=O)(=O)N2CCCC2)cc1Cl	66*	1	-1	9	-16	11	70*	/	/
COC(=O)c1ccc(OCC(O)CNC2CCCC2)cc1 (configuration not stated)	4	10	1	5	-2	-8	/	/	/
COc1ccc(N=C(C)C2=C(O)c3ccccc3C2=O)cc1	50*	32	0	-1	-3	-13	42	57*	36
O=C(NCCc1ccccc1)c1ccc([N+](=O)[O-])cc1	24	6	-3	-10	-4	23	/	/	/
COc1ccccc1OCCCc1c(C)n[nH]c1C	51*	43*	-2	-1	-75	-1	88*	95*	81*
CCOc1ccc(N(CC(=O)Nc2cc(C)ccc2C)S(=O)(=O)c2c(C)[nH]c(=O)[nH]c2=O)cc1	2	/	-9	7	-6	4	/	/	/
CCOC(=O)c1sc(=NC(=O)c2ccccc2)n(C)c1C	63*	3	-8	0	-11	-4	75*	/	/
O=C(Nc1scc(-c2ccccc2)c1C(=O)O)c1ccc(F)cc1	61*	6	6	7	10	10	74*	48	60*
COc1cccc2c1cc1c(=O)n(CC(=O)NCCCN3CCCCC3)nc(C)n12	-5	25	2	2	11	-5	/	/	/
COc1ccc(C(=O)Nc2ccc(C(=O)c3ccccc3)cc2)cc1	1	/	/	11	-5	10	/	/	/
O=[N+]([O-])c1ccc(S(=O)(=O)c2ccccc2)nc1	-32	21	4	-10	2	-15	/	/	/
CNc1nc(SCc2ccccc2Cl)nc2c1CCCC2	98*	112*	-4	1	-17	12	99*	98*	98*
CC(C(=O)O)n1c2ccccc2c2cnn(C)c(=O)c21 (configuration not stated)	3	6	-5	/	23	/	/	/	/
SMILES	NALP3 yeast inh	NALP1 yeast inh	dFosB activator	EBNA-1 inh	PolyA inh	ZTA DNA inh	NALP3 confirm	Casp1 ASC ctr	NALP3 yeast rt
CC(NC(=O)c1ccccc1Br)c1ccc2c(c1)CCCC2 (configuration not stated)	57*	7	-4	0	3	-7	70*	52*	31
CCc1noc(C)c1C(=O)Nc1nc(-c2cccs2)cs1	56*	/	-4	8	16	-2	71*	62*	60*
COc1cccc(N2CCc3c(C)nc4ccc(Cl)cc4c32)c1	/	2	-1	/	-24	/	/	/	/
Oc1ccc(Oc2ccc(Oc3ccc(O)cc3)cc2)cc1	79*	38*	-14	12	-1	14	83*	93*	85*
O=C(NCc1cccc(F)c1)c1ccc2nc(N3CCOCC3)sc2c1	21	16	-3	-7	2	-4	/	/	/
CC12CCC(=O)CC1CCC1C2CCC2(C)C1CCC2(O)C(=O)CO (configuration not stated)	/	/	-2	/	/	/	/	/	/
CCCn1nnc(NC(=O)c2sc3ccccc3c2Cl)n1	51*	27	-20	0	5	0	54*	45	48
NC(=O)C1CCN(c2oc(-c3ccccc3)nc2S(=O)(=O)c2ccc(Br)cc2)CC1	10	12	-2	-7	5	1	/	/	/
C#CCOCCOCCOCCNc1nc(N2CCOCC2)nc(N2CCN(C(=O)[C@H](CCCN=C(N)N)n3cc(C(N)[C@@H](C)CC)nn3)CC2)n1 (some centres not stated)	4	/	0	/	/	/	/	/	/
Cc1ccc(C(=O)NNC(=S)NC(=O)c2ccc(Cl)cc2)cc1	71*	-4	10	4	-7	4	78*	74*	72*
O=c1c(-c2ccco2)[n+]([O-])c2ccccc2n1OCc1c(F)cccc1F	19	-12	-1	-2	-19	-1	/	/	/
CS(=O)(=O)Nc1nnc(Cc2ccccc2)s1	12	-80	8	-13	0	4	/	/	/
COc1ccccc1CNC(=O)c1cccnc1	21	10	10	-6	0	-5	/	/	/
Cc1csc2c(N3CCN(S(=O)(=O)c4ccc(Cl)cc4)CC3)ncnc12	68*	24	-1	6	0	16	55*	38	29
Cc1ccc(Nc2ncnc(-n3cccc3)n2)cc1Cl	14	-8	5	5	6	-1	/	/	/
CCOC(=O)C(=Cc1ccc(-n2cncn2)cc1)C(=O)OCC	50*	-4	-9	2	-10	-4	61*	57*	40

High-throughput results from PubChem.
